Results filed as inconclusive are left out. Where a call stands in place of a potency, no number is given. Values without a mark were called inactive. The source made the active and inactive calls. The call rests on the fitted dose curve; in most records, active means well fitted inhibition curve with a large enough effect; inconclusive means small, poorly fitted or top-dose-only effect; inactive means no such curve, though single readings can be large or run the other way.

Data on 40 molecules can be found in PubChem BioAssay (NCATS).
Potency means the concentration at half of the fitted maximal effect.

This assay in a line: P-glycoprotein substrates identified in KB-3-1 adenocarcinoma cell line, qHTS therapeutic library screen (AID 1346986). Further: nearly all actives have a fitted effect of over 60% in size.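 Further: potency is for cytotoxicity meaning loss of cell viability.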 The conditions noted are these: KB-3-1 parental cells viability, CellTiter-Glo, 72 h; series mostly up to 44.5 µM; activity change, negative = cytotoxicity: at the top concentration. Here is the method:
The ATP-binding cassette transporters P-glycoprotein (P-gp) is known to limit brain penetration of many chemotherapy drugs. […] We used the CellTiter-Glo viability assay to test library compounds against the parental KB-3-1 human cervical adenocarcinoma cell line and the colchicine-selected sub-line KB-8-5-11 that over-expresses P-gp. KB-8-5-11 cells were also tested in the presence of a P-gp inhibitor (tariquidar) to assess reversability of transporter-mediated resistance. Of the tested compounds, a total of 90 P-gp substrates were identified including 55 newly identified P-gp substrates. Substrates were confirmed using an orthogonal killing assay against HEK-293 cells transfected with P-gp. As exemplars, we confirmed that AT7159 (cyclin-dependent kinase inhibitor); AT9283, (Janus kinase 2/3 inhibitor); ispinesib (kinesin spindle protein inhibitor); gedatolisib (PKI-587, phosphoinositide 3-kinase/mammalian target of rampamycin inhibitor); GSK-690693 (AKT inhibitor); and KW-2478 (heat shock protein 90 inhibitor) were substrates , and direct ATPase stimulation was assessed. ABCG2 was also found to confer high levels of resistance to AT9283, GSK-690693 and gedatolisib, while ispinesib, AT7519 and KW-2478 were weaker substrates.
The HeLa derivative cell line, KB-3-1, and its colchicine-selected, P-gp-overexpressing subline, KB-8-5-11 were maintained in DMEM with 10% FCS and Pen/Strep with glutamine at 37 degree C in 5% CO2. For KB-8-5-11 cells, colchicine was added to the medium at a concentration of 100 ng/mL. HEK-293 cells transfected with empty vector (pcDNA) or vector containing human ABCB1 (MDR-19) or ABCG2 (R-5) have been described previously (Robey, Lin, Qiu, Chan & Bates, 2011) and were maintained in EMEM supplemented with 10% FCS, Pen/Strep and glutamine with 2 mg/ml G418 to select for the expression of the transporter. Cultures were confirmed to be free of mycoplasma infection using the MycoAlert Mycoplasma Detection Kit (Lonza, Walkersville, MD). For the screen, assay medium was identical to culture medium except for KB-8-5-11 where colchicine was excluded from the medium.
All cell lines were plated into 1536-well plates at 500 cells/well in 5 uL media. Compounds were then pinned in dose-response using a 1536-head pin tool (Kalypsis, San Diego, CA) and plates were incubated at 37 degree C in 5% CO2 for an additional 72 h. CellTiter-Glo reagent (Promega) was dispensed into the wells, incubated for 5 min and luminescence was read on a ViewLux instrument (Perkin-Elmer). Cytotoxic compounds were defined as those that yielded a curve class of -1.1, -1.2, -2.1, -2.2, -2.3, or -2.4, a maximum response of >50% and an AC50 of < 10 uM. Cherry-picked hits from screening analysis were tested with both the KB pair of cell lines, and the pcDNA (empty vector control) and MDR-19 (P-gp overexpressing) pair were tested, in the absence and presence of tariquidar.
Regarding `Cc1ccc(-n2nc(C(C)(C)C)cc2NC(=O)Nc2ccc(OCCN3CCOCC3)c3ccccc23)cc1`, the Potency result is “inactive”.
Still for that read-out and setting: then `Cc1n[nH]c(C)c1Cc1sc2c(c1C(=O)N1C[C@H](O)CO1)c(=O)n(C)c(=O)n2CC(C)C`, with “inactive”.
As to `CCN(CC)CCCC(C)Nc1nc(C)cc(Nc2ccc3nc(C)cc(N)c3c2)n1` (stereo not given), the result was inactive.
Take `CC[C@H](Nc1ncnc2nc[nH]c12)c1nc2cccc(F)c2c(=O)n1-c1ccccc1`: the outcome is “inactive [at 9.29 µM]”.
Same read-out and setting: with `CC1(C)SCCN(S(=O)(=O)c2ccc(OCC#CCO)cc2)[C@@H]1C(=O)NO` the entry was “inactive”.
In the case of `COc1cccc2cc(-c3nc(C4CCC(C(=O)O)CC4)n4ncnc(N)c34)[nH]c12` (stereo not given), the Potency is 1300 nM (active).
Regarding `NC(=O)c1cnccn1`, the outcome was inactive.
Same read-out and setting: then `O=C(C=Cc1ccc(/C=C/C(=O)Nc2ccc(C3=NCCN3)cc2)cc1)Nc1ccc(C2=NCCN2)cc1`, with “inactive”.
As to `CCn1c(-c2nonc2N)nc2cnc(Oc3cccc(NC(=O)c4ccc(OCCN5CCOCC5)cc4)c3)cc21`, the Potency was 3660 nM (active).
As for `Cc1cccc(-c2nn(C(=S)Nc3ccccc3)cc2-c2ccnc3ccccc23)n1`, the “activity change, negative = cytotoxicity” value was -17%.
Consider `CN1CCN(CCCN2c3ccccc3Sc3ccc(C(F)(F)F)cc32)CC1`, for which the outcome was inactive.
For the molecule `COc1c(Cl)cc2c([nH]c3cnccc32)c1NC(=O)c1cccnc1C`, the Potency result was “inactive”.
Consider `COc1cc2nccc(Oc3ccc(NC(=O)NC4CC4)c(Cl)c3)c2cc1C(N)=O`, for which the result was inactive.
Take `Cc1cccc(-c2[nH]c(C(C)(C)C)nc2-c2ccc3nccnc3c2)n1`: the Potency is 3260 nM (active).
As to `CCN(CC)CCCC(C)Nc1ccnc2cc(Cl)ccc12` (stereo not given), the outcome was inactive.
Same read-out and setting: with `Cc1ccccc1C(OCCN(C)C)c1ccccc1` (stereo not given) the entry was “inactive”; with `NS(=O)(=O)c1cc2c(cc1Cl)NC=NS2(=O)=O`, “inactive”; with `CNC[C@H](O)c1cccc(O)c1`, “inactive”.
As to `Oc1cccc(-c2nc(N3CCOCC3)c3oc4ncccc4c3n2)c1`, the Potency is 580 nM (active).
The same measure, in the same setting: with `CO[C@@H]1[C@H](N(C)C(=O)c2ccccc2)C[C@H]2O[C@]1(C)n1c3ccccc3c3c4c(c5c6ccccc6n2c5c31)C(=O)NC4` the figure was 1300 nM (active).
Turning to `Fc1ccc(Cl)cc1-c1nc(Nc2ccncc2)c2nccnc2n1`, the “activity change, negative = cytotoxicity” value was -4.31%.
Take `CC(C)(Sc1ccc(CCN(CCCCC2CCCCC2)C(=O)NC2CCCCC2)cc1)C(=O)O`: the outcome was inactive.
Consider `c1ccc(-c2nn3c(c2-c2ccnc4cc(OCCN5CCOCC5)ccc24)CCC3)nc1`, for which the “activity change, negative = cytotoxicity” value is -22.6%.
As for `COc1cc(F)c(F)c(Nc2ccc(I)cc2F)c1NS(=O)(=O)C1(C[C@H](O)CO)CC1`, the outcome was inactive.
The same measure, in the same setting: then `C[C@H](NC(=O)Cc1cc(F)cc(F)c1)C(=O)N[C@@H]1C(=O)N(C)c2ccccc2-c2ccccc21`, with “inactive”; and `CCOC(=O)N1CCC(=C2c3ccc(Cl)cc3CCc3cccnc32)CC1`, with “inactive”.
Same read-out and setting: with `COc1ccc(-c2oc3cc(OC)ccc3c2C(=O)c2ccc(C#N)cc2)cc1` the entry was “inactive”; with `CC(C=CC1=C(C)CCCC1(C)C)=CC=CC(C)=CC(=O)O`, “inactive”.
As for `COc1cc(Nc2ncc3c(n2)-c2ccc(Cl)cc2C(c2c(F)cccc2OC)=NC3)ccc1C(=O)O`, the Potency was 103 nM (active).
In the case of `O=C(Nc1nc2ccccc2n1CCN1CCOCC1)c1cccc([N+](=O)[O-])c1`, the “activity change, negative = cytotoxicity” value was -14%.
In the case of `Clc1cccc(Cl)c1NC1=NCCN1`, the result was inactive.
On the same count and under the same terms, with `Cc1cn[nH]c1` the entry was “inactive”.
Consider `CN([C@@H](Cc1ccc(OS(=O)(=O)c2cccc3cnccc23)cc1)C(=O)N1CCN(c2ccccc2)CC1)S(=O)(=O)c1cccc2cnccc12`, for which the activity change, negative = cytotoxicity is -0.309% [at 5.11 µM].
As to `Nc1ncnc2nc(-c3ccc(N4CCOCC4)nc3)cc(-c3cccc(Br)c3)c12`, the Potency result is “inactive”.
Take `NC(N)=NC(=O)c1nc(Cl)c(N)nc1N`: the result was inactive.
On the same count and under the same terms, then `Cc1ccnc(NS(=O)(=O)c2ccc(NC(=O)Nc3ccc(S(=O)(=O)Nc4nccc(C)n4)cc3)cc2)n1`, with “inactive”; and `O=c1[nH]c(-c2ccc(C(F)(F)F)cc2)nc2c1CSCC2`, with “inactive”.
On the same count and under the same terms, then `OC(CCN1CCCCC1)(c1ccccc1)C1CC2C=CC1C2` (stereo not given), with “inactive”; and `COc1ccc([C@@H]2CC(=O)c3c(O)cc(O[C@@H]4O[C@H](CO[C@@H]5O[C@@H](C)[C@H](O)[C@@H](O)[C@@H]5O)[C@@H](O)[C@H](O)[C@@H]4O)cc3O2)cc1O`, with “inactive”.
Still for that read-out and setting: with `Cc1cc(SCc2sc(-c3ccc(C(F)(F)F)cc3)nc2C)ccc1OCC(=O)O` the entry was “inactive”.
